# Screening results deposited in PubChem by several laboratories.
# Vif imaging: HIV Vif inhibition; AID 602346; HEK293T cells, Vif self-association by quenched fluorescence, imaging, 24 h; inhibition, % at 7.49 µM; 340,000 tested, 0.35% active; in the data active = inhibition above about 50%, passing the limit was not always enough
# NR3A LBD binder: modulates the human NR3A ligand-binding domain; NR3A LBD differential scanning fluorimetry, Tm shift; 0% = protein alone, 100% = glycine-bound protein; Tm shift relative to glycine control, % at 25 µM; 340,000 tested, 2.5% active; AID 1259313;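 active = melting temperature shift of at least 10% of the positive control shift, at one fixed dose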
# SMARCA2 activ: increases SMARCA2 function in MMTV reporter cells; AID 652017; activation, % at 9.1 µM; MG213 cells, MMTV-luciferase reporter, dexamethasone, overnight; 370,000 tested, 1% active; in the data active = activation above about 7.8%;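 also: 0% = vehicle wells and 100% = reference activator wells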
# SKN-1 inh: C. elegans SKN-1 inhibition | C. elegans VP596 Pgst-4::GFP/RFP ratio, acrylamide-induced, 24 h | inhibition, % at 21.8 µM | 360,000 tested, 0.49% active;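 active = interference check ratio from 0.5 to 1.5 plus GFP to RFP signal ratio inhibition reaching or exceeding a fixed threshold, cut at about 30% in these data, passing the limit was not always enough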
# NadD inh: inhibitors of Staphylococcus aureus NadD; purified NadD enzyme, colorimetric absorbance read-out; inhibition, % at 20 µM; 360,000 tested, 0.78% active; AID 602399; in the data active = inhibition above about 26%
# esBAF inh: SWI/SNF esBAF complex inhibition; mouse ES cells, Bmi1-luciferase knock-in reporter, 24 h; 100% = twice the neutral-well signal; reporter increase, % at 12.5 µM; 350,000 tested, 2% active; AID 602393; in the data active = activation above about 40%;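 also: 0% = median of the plate's neutral control wells and 100% = double that signal; a rise in the Bmi1 reporter signal indicates esBAF inhibition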
# * marks the source's active call; other numbers are inactive results; ? = inconclusive; / = no result shown; ! = not active in a repeat. Rows were chosen to be rich in hits. Some 5.2% of all compounds tested hit in one or more screens of this group.
SMILES,Vif imaging,NR3A LBD binder,SMARCA2 activ,SKN-1 inh,NadD inh,esBAF inh
Cc1noc(C)c1NC(=O)N(C)C[C@H]1Oc2ccc(NC(=O)Nc3ccc4c(c3)OCO4)cc2CC(=O)N([C@@H](C)CO)C[C@H]1C,/,/,/,/,/,5
COc1ccc(-c2nn(-c3ccccc3)cc2/C=C/C(=O)N(C)CC(=O)Nc2cccc(F)c2)cc1OC,-11,11*,-2,11,7,13
Nc1nc2ccccc2n1/N=C/c1ccc(-c2ccccc2)o1,-5,30*,4,3,2,?
CN1C(=O)c2cc(NC(=O)C3CCOCC3)ccc2OC[C@@H]2O[C@H](CC(=O)NC3CCCC3)CC[C@H]21,/,/,/,/,/,1
CCC(Oc1ccc(C)cc1)C(=O)Nc1ccc(S(=O)(=O)Nc2nccs2)cc1 (stereo unspecified),10,-8,0,1,2,5
C[C@@H]1CN([C@@H](C)CO)C(=O)c2cc(NC(=O)CCCN(C)C)ccc2O[C@@H]1CN(C)Cc1ccc(C(F)(F)F)cc1,/,/,/,/,/,2
CC(=O)Oc1ccc2occ(-c3ccccc3)c2c1,1,-3,0,0,-8,47*
COc1ccc(NC(=O)Nc2ccc3c(c2)C(=O)N([C@@H](C)CO)C[C@H](C)[C@@H](CN(C)Cc2ccc(C(F)(F)F)cc2)O3)cc1,/,/,/,/,/,-1
O=C(N/N=C/c1ccc2c(c1)OCO2)c1cccc(NC(=O)c2ccccc2Cl)c1,-1,-10,-1,-1,6,30
C[C@@H]1CCCCO[C@@H](CN(C)CC2CC2)[C@@H](C)CN([C@H](C)CO)C(=O)c2cc(NC(=O)NC3CCCCC3)ccc2O1,/,/,/,/,/,-6
CC(C)Cn1c(=O)c2ccccc2n2c(SCC(=O)N3c4ccccc4CC3C)nnc12 (stereo unspecified),-3,20*,-1,-6,5,-12
O=C(c1cnn2c(C(F)(F)F)cc(-c3ccco3)nc12)N1CCCc2ccccc21,-7,0,-2,37*,0,-1
COC(=O)c1cnn(-c2ccccc2)c1/C=N/NC(=S)Nc1ccc(Cl)cc1,-9,13*,-2,-4,2,/
CCC1CCCCN1CCN1C(=O)C2C(C(=O)Nc3ccc(OC)cc3)C3C=CC2(O3)C1C(=O)NC1CCCCC1 (stereo unspecified),10,2,2,37*,-4,2
COCCNC(=O)C(=O)NCC1OCCN1S(=O)(=O)c1ccc2c(c1)OCCO2 (stereo unspecified),1,1,-3,-4,-3,-3
O=C(O)C1C2CCC(O2)C1C(=O)Nc1ccc(F)c(Cl)c1 (stereo unspecified),31,-1,-1,-2,-6,9
Cc1ccc2c(c1)C1(C(=O)N2)N2CCCC2C(C(=O)c2ccc3ccccc3c2)C12C(=O)Nc1ccccc12 (stereo unspecified),-6,-5,0,11,3,50*!
Cc1ccc(OCC(=O)NNC(=S)NC(=O)C(C)(C)C)c(Br)c1,-12,-3,-1,-5,-2,38
CCN(C(=O)COc1ccc(C)cc1OC)c1cccc2ccccc12,57*,-1,-3,-13,2,-5
O=C1c2ccccc2NC(c2ccc(-c3ccc(F)cc3)o2)N1O (stereo unspecified),12,-5,6,-4,6,41*
COc1ccc(S(=O)(=O)Nc2cccc3c2O[C@H](CN(C)S(=O)(=O)c2ccc(F)cc2)[C@H](C)CN([C@H](C)CO)C3=O)cc1,2,10*,-1,-2,-6,10
COc1ccc(S(=O)(=O)N(C)CC(=O)NC2CCCCC2)cc1OC,0,4,-1,-13,-1,-3
CN(N)c1nc(-c2ccccc2)cc(-c2ccccc2)n1,-11,6,-3,13,-3,-6
O=C(C[C@H]1CC[C@@H](NC(=O)NC2CCCCC2)[C@H](CO)O1)NCc1ccc(F)cc1,/,/,/,/,/,-5
O=C(NCCCc1ccccc1)c1ccc(F)cc1,-10,-1,/,19,-2,64*
SMILES,Vif imaging,NR3A LBD binder,SMARCA2 activ,SKN-1 inh,NadD inh,esBAF inh
CC1CCN(c2cc(N3CCOCC3)c(F)cc2[N+](=O)[O-])CC1,0,15*,0,-11,-2,13
Nc1cc(Cl)nc(N/N=C/c2ccc([N+](=O)[O-])cc2)n1,-4,21*,-1,2,-2,/
Cc1cccc2nc(CSc3nc4ccc([N+](=O)[O-])cc4[nH]3)c(Br)n12,54*,-9,2,13,26,/
NCC[C@H]1CC[C@H](NC(=O)C2CCCCC2)[C@@H](CO)O1,/,/,/,/,/,-5
COc1ccc(C(=O)c2c3ccccc3[n+]([O-])n2CCCN)cc1,-4,1,0,-6,1,29
O=C(/C=C\c1ccccc1OC(=O)c1ccccc1F)c1cc2ccccc2o1,-18,-5,4,-7,-4,49*
CS(=O)(=O)N1[C@@H]2c3ccc(-c4ccc(F)cc4)c(=O)n3C[C@@H]2[C@@H](CO)[C@@H]1C(=O)O,/,/,/,/,/,-1
O=C(Nc1ccc(-c2csc(Nc3ccccc3)n2)cc1)c1cccc(C(F)(F)F)c1,18,26*,-1,26,15,-11
CCC(=O)Nc1ccc2c(c1)C(=O)N(C)[C@H]1CC[C@H](CC(=O)NCCCN(C)C)O[C@@H]1CO2,/,/,/,/,/,-3
O=C(CC1CCCC1)Nc1ccc(Br)cc1,3,-2,5,14,1,67*
C[C@@H]1CCCCO[C@@H](CN(C)C(=O)Nc2ccc(F)cc2)[C@H](C)CN([C@H](C)CO)C(=O)c2cc(NC(=O)Nc3ccccc3)ccc2O1,/,/,/,/,/,0
Clc1nccnc1N/N=C/c1ccc(Br)cc1,0,3,2,29,0,32
c1csc(-c2nnc(Cc3cccc4ccccc34)o2)c1,-5,-3,3,-3,-5,10
Cc1c(Cl)cccc1Nc1nc(N)nc(CSCCO)n1,5,0,1,13,-7,/
COc1ccccc1OCCOCCOc1ccccc1Cl,-3,0,-3,11,-8,/
COc1cccc(NC(=O)Nc2cc(Cl)ccc2C)c1,-3,21*,4,-5,-2,/
O=c1c2cc(-c3ccccc3)sc2ncn1-n1cccc1,9,2,0,9,5,72*
O=C(CC1SC(=Nc2ccccc2)N(CCc2c[nH]c3ccccc23)C1=O)Nc1ccccc1F (stereo unspecified),5,21*,0,15,20,/
CCN1[C@@H]2c3cccc(=O)n3C[C@@H]2[C@@H](CO)[C@@H]1C(=O)N1CCc2ccccc2C1,/,/,/,/,/,1
COCCNC(=O)CSc1nc2ccc(N3CCOCC3)cc2c(=O)n1Cc1ccc(OC)cc1,3,-1,2,-4,12,78*
COc1ccc2cc(C(=O)/C=C/c3cc(OC)c(O)c(OC)c3)ccc2c1,5,9,5,-7,17,26
C/C(=N\NC(=O)c1cc(-c2cccc([N+](=O)[O-])c2)n[nH]1)c1ccc(F)cc1,-3,63*,2,31,3,/
